# Tested on: Vero E6 infected with SARS-CoV-2
# Assay: SARS-CoV-2 infection rate relative to infected DMSO; higher = more infection, active = 60 or less
# Conditions: 24 h
row,Structure (SMILES),SARS-CoV-2 infection rate
1,CCOC(=O)C1=C[C@]2(CC)CCCN3CCc4c(n1c1ccccc41)[C@@H]32 [vinpocetine] (10 µM),102% (inactive)
2,CC(C)(C)c1cc(C(=O)/C(C#N)=N/Nc2cccc(Cl)c2)no1 (10 µM),104% (inactive)
3,CC(=O)Oc1c(C)cc(OCC(O)CNC(C)C)c(C)c1C (stereo unspecified) [metipranolol] (10 µM),108% (inactive)
4,CC(ONC(=O)c1cc(C(F)(F)F)cc(C(F)(F)F)c1)C(=O)Nc1ccc(Cl)cc1 (stereo unspecified) (10 µM),89.5% (inactive)
5,COc1ccc(CCO[C@@H]2CCCC[C@H]2N2CC[C@@H](O)C2)cc1OC [vernakalant] (10 µM),110% (inactive)
6,Cc1oc(=O)oc1COC(=O)C1=C([C@H]2CCCO2)S[C@@H]2[C@@H]([C@@H](C)O)C(=O)N12 [faropenem-medoxomil] (10 µM),114% (inactive)

# Reference: the supplement of paper PMC13380429
